HCV inhibitor = qHTS Assay for Inhibitors of Hepatitis C Virus (HCV). Huh7.5.1 HCVcc-Cre infection, luciferase reporter, 44 h. Potency, µM (doses to about 41.8 µM), for the others: at the highest dose activity change, negative = inhibition, usual class: inhibitors. 3.4% of 340,000 active; note: potency is the fitted concentration of half-maximal effect
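Infectious HCVcc-Cre (~0.5 moi) was added to cells just after compound, with cells seeded 4 h earlier at 1,000 per well. Luciferase activity after 44 h culture reported infection; substrate was incubated 15 min at room temperature before reading.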
Pf growth 96h = Primary qHTS for delayed death inhibitors of the malarial parasite plastid, 96 hour incubation. 6.9% of 320,000 active. AID 504834, 2011. P. falciparum luciferase reporter growth, 96 h. Potency, µM (highest dose often 28.7 µM), for the others: at the highest dose activity change, negative = inhibition, most hits filed as inhibitors; note: potency is the fitted concentration of half-maximal effect
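Readout is luminescence from an integrated firefly luciferase in P. falciparum. Red cells, 2% hematocrit and 0.05% parasitemia final, were cultured with compound through two parasite generations (96 hours) at 37 C, 5% CO2.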
Pf growth 48h = Primary qHTS for delayed death inhibitors of the malarial parasite plastid, 48 hour incubation | P. falciparum luciferase growth in erythrocytes, 48 h | 5.9% of 310,000 active | Potency, µM (top dose mostly 28.7 µM), inactives show at the highest dose activity change, negative = inhibition, actives largely listed as inhibitors; note: potency is the fitted concentration of half-maximal effect
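Here the parasites carry a stable luciferase gene and grow inside erythrocytes in Albumax-based RPMI medium with compound for one erythrocytic cycle. Activity is scored as loss of luminescent signal.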
Marburg entry inh = qHTS for inhibitors of binding or entry into cells for Marburg Virus. Marburg virus pseudotyped entry inhibition, cell reporter. Potency, µM (titrated, usually from 37.8 µM), without a hit: at the top dose activity change, negative = inhibition, most hits filed as inhibitors. 1.8% of 300,000 active. AID 540276, 2011; calls by dose curve; tested in HEK293 cells; note: potency is the fitted concentration of half-maximal effect
HCMV antiviral = qHTS Assay for inhibitors of the human cytomegalovirus (HCMV); HFF cells, HCMV-luciferase reporter, 72 h; active compounds read low; activity change, negative = inhibition, % at 57.5 µM; 4.5% of 410,000 active; AID 1259415, 2018; in the data active = activity change below about -60%; inconclusive = no clear call, values can overlap the other calls; inactive = above about -39%
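Screen run at 2 compound doses on HFFs infected with reporter HCMV, MOI 1 PFU/cell. Luciferase activity from cell lysates at 72 h post infection gave inhibition relative to buffer-only and Salinomycin wells.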
LASV entry inh = qHTS for Inhibitors of binding or entry into cells for Lassa Virus | Lassa virus pseudotype entry inhibition, cell reporter | Potency, µM (top dose mostly 37.9 µM), for the others: top-dose activity change, negative = inhibition, hits mostly inhibitors | 1.2% of 300,000 active | AID 540256, 2011; calls by dose curve; tested in HEK293 cells; note: potency is the fitted concentration of half-maximal effect; nearly all actives have a fitted effect of over 50% in size
* = called active by the depositor; ? = inconclusive; nt = no result given; [ ] = dose if it differs, or a comment. The list is not random: actives were taken first. Their share in the collection is about 14%. Unless noted, calls come from the whole dose curve; as a rule, active = well fitted inhibition curve with a large enough effect; inconclusive = small, poorly fitted or top-dose-only effect, or another doubt; inactive = no such curve, though single readings can be large or run the other way. % is set by controls: 0 for no effect and ±100 for the full control effect.

SMILES	HCV inhibitor	Pf growth 96h	Pf growth 48h	Marburg entry inh	HCMV antiviral	LASV entry inh
Cc1ccc(NC(=O)c2oc3ccccc3c2NC(=O)C2CCCCC2)cc1	nt	nt	nt	7%[46.1 µM]	-11	-1%[46.1 µM]
CCN1C(=O)[C@H]2[C@@H](c3ccc(-c4ccc(OC)cc4)c(OC)c3)N[C@@](CC(C)C)(C(=O)OC)[C@H]2C1=O	?	nt	nt	nt	23	nt
COc1ccccc1C(=O)NNS(=O)(=O)c1ccc(F)cc1	28%	4.1µM*	3%	11%[46.1 µM]	71	-8%[46.1 µM]
CCOc1nc(N=C(N)N)nc2c(C)cccc12	?	0.59µM*	8.3µM*	-19%	62	-5%
Cc1cc(C)c(N2CCN(S(=O)(=O)N3CCCCCC3)CC2)c(C)c1	-4%	nt	10µM*	?	-29	-12%
CCC(C)n1c(=N)c(C(=O)NC2CCCCC2)cc2c(=O)n3cc(C)ccc3nc21 (stereo not drawn)	nt	nt	nt	-4%[46.1 µM]	2	21%[46.1 µM]
N#Cc1cccc(-c2csc(C(O)(c3ccccc3)C(F)(F)F)n2)c1 (stereo not drawn)	nt	nt	nt	nt	-18	nt
COc1cc(C(O)CO)ccc1OS(=O)(=O)O (stereo not drawn)	4%	8%	-5%	?	-73*	14%
O=C(NCCc1c[nH]c2ccccc12)C(=O)Nc1cc2c3c(c1)CC(=O)N3CCC2	18%[8.37 µM]	2.9µM*	1µM*	-30%	-18	?
CCN(CCn1cccn1)C(=O)C1CCC(=O)N(CC2CCCCC2)C1 (stereo not drawn)	17%	-16%	-2%	-23%[46.1 µM]	-15	5%[46.1 µM]
Cc1c(NC(=O)c2ccc(N3C(=O)C4C5C=CC(C5)C4C3=O)cc2)c(=O)n(-c2ccccc2)n1C (stereo not drawn)	14%	33%	12%	-2%	37	-3%
Cc1ccccc1C(=O)N1CCN(c2ccc(NC(=O)c3ccc4c(c3)OCCO4)cc2)CC1	8.9µM*	?	?	5µM*	-89*	?
CCN(CC)CCCCN1c2ccccc2Sc2ccccc21	?	-3%	?	11µM*	1	?
O=C(O)C1CCCCC1C(=O)NC1C2CC3CC(C2)CC1C3 (stereo not drawn)	-10%	359%	-5%	6%	8	-28%
Cc1[nH]c2ccc(C(=O)OCCN(C)C)cc2c1C	-19%	4.7µM*	71%	?	25	1%
COc1ccc2cc(S(=O)(=O)N3CCCC3)ccc2c1	-9%	6.6µM*	-1%	?	-21	-2%[46.1 µM]
Cc1ccc(C)c(Nc2nnc(-c3ccc(C)c(S(=O)(=O)NCC4CCCO4)c3)c3ccccc23)c1 (stereo not drawn)	nt	nt	nt	?	-104*	-16%[46.1 µM]
CCOc1ccccc1CNC(=O)CN1C(=O)c2cccnc2Oc2ccc(Cl)cc21	nt	nt	nt	nt	0	-3%[46.1 µM]
CS(=O)(=O)c1ccccc1-c1nnc(NC(=O)c2ccc(S(=O)(=O)N3CCCC3)cc2)o1	30%	-3%	-14%	12%	-4	3%
CN1CCN(C(CNC(=O)C(=O)Nc2ccc(Cl)cc2)c2cccnc2)CC1 (stereo not drawn)	nt	nt	nt	nt	-13	?
Cc1cc(C)c(C#N)c(N2CCN(c3ccccc3)CC2)n1	-24%	34%	1%	nt	-10	nt
Cc1nc2ccccc2cc1C(=O)NCc1ccco1	-8%	4%	1%	9%	1	3%
Cc1ccc(-c2nc3scc(CCNS(=O)(=O)c4ccc(Oc5ccccc5)cc4)n3n2)cc1	nt	nt	nt	nt	-20	?
COc1cc2c(cc1OC)C(C)N(C(=O)c1cc3ccccc3o1)CC2 (stereo not drawn)	10µM*	?	?	-27%	-29	?
CCCCN(CC)Cc1ccc(CNC(=O)Nc2ccc(OCC)cc2)o1	13µM*	?	nt	?	-10	2%
SMILES	HCV inhibitor	Pf growth 96h	Pf growth 48h	Marburg entry inh	HCMV antiviral	LASV entry inh
COc1ccc(S(=O)(=O)N2CCOCC2)cc1NS(=O)(=O)/C=C/c1ccccc1	23%	-6%	0%	23%[46.1 µM]	-36	?
Clc1ccc(/C=C\c2nccc3c2[nH]c2ccccc23)cc1	?	20%	4.7µM*	-16%[46.1 µM]	23	nt
O=C(COC(=O)c1ccccc1OC(F)F)Nc1ccc2[nH]c(=O)[nH]c2c1	8%	10%	2%	6%	-21	14%
CCOc1ccc(N(CC(=O)NCc2ccco2)S(=O)(=O)c2ccc(OC)c(OC)c2)cc1	?	24%	12µM*	-12%	12	-18%
Cc1ccc(NC(=O)CCNC(=O)c2ccccc2Cl)cc1S(=O)(=O)N1CCOCC1	4%	?	-5%	nt	12	nt
Cc1ccc(NC(=O)c2ccoc2)cc1-c1ccc(C(=O)NCC2CC2)cc1	nt	nt	nt	nt	nt	3.1µM*
CCOC(=O)c1ccccc1NS(=O)(=O)c1ccc(OCC)cc1	?	9.3µM*	nt	?	-17	2.6µM*
COc1ccc2nc(NC(=O)C3CCCN(S(=O)(=O)c4c(C)noc4C)C3)sc2c1 (stereo not drawn)	?	48%	?	-5%	-33	nt
COc1ccccc1-c1cccc([C@@H]2C[C@H]3[C@H](CON3C)CN2C)c1	?	nt	nt	nt	-9	nt
COc1ccc(C(=O)Nc2sc3c(c2C#N)CCN(C(C)=O)C3)cc1	-24%	-20%	?	?	-6	?
CC(Oc1ccccc1)C(=O)Nc1cccc(F)c1 (stereo not drawn)	-4%	nt	-4%	-15%	-12	?
N#C/C(=C\c1ccc(Sc2ccccc2)o1)c1nc2ccccc2[nH]1	?	1µM*	?	6%	-1	?
CN(c1ccccc1)S(=O)(=O)c1ccc(C(=O)Nc2nnc(-c3ccco3)o2)cc1	?	7.4µM*	?	?	-95*	-17%[46.1 µM]
O=C(CSc1cccc[n+]1[O-])CSc1cccc[n+]1[O-]	-19%	0.19µM*	9.3µM*	4%[46.1 µM]	7	-2%[46.1 µM]
COCCn1c(-c2ccccc2)nc2oc3cc(OC)ccc3c(=O)c2c1=O	-8%	?	?	-7%	-6	0%
CCc1ccc2oc(C(=O)Nc3cc(Cl)ccc3OC)cc(=O)c2c1	nt	nt	nt	-2%[46.1 µM]	8	18%[46.1 µM]
COc1ccc(Cn2c(SCC#N)nc3ccc(N4CCOCC4)cc3c2=O)cc1	5µM*	0%	-12%	-14%[46.1 µM]	69	-16%
COc1ccc(Cl)cc1NC(=O)CSc1nc(Nc2ccccc2)nc(N2CCOCC2)n1	11µM*	33%	-2%	nt	-17	nt
O=C(NC1CCCCC1)c1ccc(NS(=O)(=O)c2cccc3cccnc23)cc1	?	31%	?	nt	-6	nt
